# Screen size: about 5,500 compounds; about 2,000 (36%) were called active. Not shown: some 18% with an inconclusive outcome. The list shows a part of the results. A number with no mark means an inactive call. No stated cut-off is given here; in the data, active means normalized growth mostly below about 0.91 (no sharp cut-off); inconclusive means no clear call, values can overlap the other calls; inactive means mostly above about 0.92.
# Test: chemical genetic growth profiling, strain panel (AID 1159580);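 further: tested at 20 µM; growth read once vehicle control cultures reached saturation at 30 °C; 1 = growth at the plate median or of vehicle wells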
# Conditions: S. cerevisiae deletion strains, growth OD
# [1] = locus YAL040C, strain CLN3, stronger effect = lower value
# [2] = locus YCL061C, strain MRC1 (second series), stronger effect = lower value
# [3] = locus YDR150W, strain NUM1, stronger effect = lower value
# [4] = locus YDR363W, strain ESC2, stronger effect = lower value
# [5] = locus YER002W, strain NOP16, stronger effect = lower value
# [6] = locus YMR263W, strain SAP30, stronger effect = lower value
# [7] = locus YMR307W, strain GAS1, stronger effect = lower value
# [8] = locus YNL175C, strain NOP13, stronger effect = lower value
# [9] = locus YNL197C, strain WHI3, stronger effect = lower value
# [10] = locus YNL224C, strain SQS1, stronger effect = lower value
# [11] = locus YOR083W, strain WHI5 (second series), stronger effect = lower value
Compound,"normalized growth (locus YAL013W, strain DEP1, stronger effect = lower value)",normalized growth [1],normalized growth [2],normalized growth [3],normalized growth [4],normalized growth [5],"normalized growth (locus YGR229C, strain SMI1, stronger effect = lower value)",normalized growth [6],normalized growth [7],normalized growth [8],normalized growth [9],normalized growth [10],normalized growth [11],"normalized growth (locus YJR075W, strain HOC1, stronger effect = lower value)","normalized growth (locus YNL128W, strain TEP1, stronger effect = lower value)","normalized growth (locus YNL322C, strain KRE1, stronger effect = lower value)","normalized growth (locus YPL241C, strain CIN2, stronger effect = lower value)"
CC(N)(C(=O)O)c1ccc(C(=O)O)cc1 (stereo not drawn),1.01,1.12 [resistant] (active),1.01,0.998,1.03,0.995,1.01,0.996,1,1,1.02,1,1.02,–,–,–,–
C/C(=C\c1ccc(C(=O)O)cc1)c1ccc2c(c1)C(C)(C)CCC2(C)C,–,1.04,1.02,1.01,1.02,1,–,1.01,1.02,0.994,0.965,1,1.01,1.01,0.994,1.03,1.01

# Source: PubChem BioAssay AID1159580 (chemical genetic matrix, 2015)
